# Compound activity as filed in PubChem BioAssay.
# The entries come from a sample that favours hits as a whole.
# Methyltransferases = Primary Screen for Target Class Profiling of Small Molecule Inhibitors of Methyltransferases | purified enzyme, MTase-Glo SAH luminescence; stronger effect = lower value | calls only at 40 µM | 25,000 tested, 3.9% active | AID 1745853, 2022; call rule not given here
#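 Each enzyme was assayed with SAM and its substrate. SAH formation detected by MTase-Glo luminescence; single-point 40 uM screen[…].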
# Calls only; n = inactive; + = active, no number; ! = repeats disagree.
SMILES,Methyltransferases
CC1(C(=O)NC2CCCCC2)Cn2c(ccc2-c2ccccc2)C(=O)N1Cc1ccccc1 (stereo not drawn),n
CC(C)CCN1C(=O)c2cc3occc3n2CC1(C)C(=O)NC1CCC(C)CC1 (stereo not drawn),n
CCCc1cc2c(-c3ccccc3)cc(=O)oc2cc1OCc1ccc(C(=O)O)o1,+
CN(C)c1nccnc1OC1CCN(S(=O)(=O)c2ccccc2)C1 (stereo not drawn),n
COC(=O)c1ccccc1O[C@@H]1O[C@H](CO[C@@H]2OC[C@@H](O)[C@H](O)[C@H]2O)[C@@H](O)[C@H](O)[C@H]1O,n
CCN1CCC[C@H]1CNC(=O)c1c(O)c(Cl)cc(Cl)c1OC,n
CC1OC1P(=O)(O)O (stereo not drawn),n
OC[C@H]1O[C@@H](O[C@H]2[C@H](OCc3ccccc3)O[C@H](CO[C@@H]3OC[C@@H](O)[C@H](O)[C@H]3O)[C@@H](O)[C@@H]2O)[C@H](O)[C@@H](O)[C@@H]1O,n
CC1c2cccn2CCN1C(=O)Nc1ccc(Br)cc1 (stereo not drawn),n
O=C(CCc1nnc2n(Cc3ccc(Cl)cc3)c(=O)c3ccccc3n12)NCc1ccccc1,n
Cc1ccc(CN2CCN(Cc3ccc(=O)n(C)c3)CC2)cc1,n
CN(CCOc1cccc(Cl)c1)C(=O)c1cccc(CCC(C)(C)O)c1,n
C/C=C(/C)C(=O)O[C@@H]1C[C@@H](OC(=O)CC(C)C)C2(C)C3C(=O)C=C(C)C2C3C1(C)C (stereo partly drawn),n
COc1ccc(CN2CCc3nc(C(=O)NCCOc4ccccc4)oc3CC2)cn1,n
Nc1ncnc2c1c(-c1ccc(Oc3ccccc3)cc1)nn2[C@@H]1CCCNC1,+
CCOCc1nc(C2CCCN2S(=O)(=O)c2cn(C)cn2)no1 (stereo not drawn),n
COc1ccccc1CNC(=O)C(C)n1ccc2cc(S(=O)(=O)N3CCCC3)ccc21 (stereo not drawn),n
O=C(C[C@@H]1C[C@H]2O[C@H](CNC3CCC(F)(F)CC3)[C@@H](O)[C@H]2O1)N1CCC(F)(F)C1,n
CCOC(=O)c1cc2n(n1)CC(C)(C(=O)NC1CCC(C)CC1)N(Cc1ccccc1C)C2=O (stereo not drawn),n
CCN1c2cc(C(=O)Nc3ccccc3OC)ccc2C(=O)N2CCCCCC21 (stereo not drawn),n
Nc1ncnc2c1c(-c1cnc3[nH]ccc3c1)nn2C1CCCC1,+
NC1(Cc2ccc(Cl)cc2)CCN(c2ncnc3[nH]ccc23)CC1,+
CCc1nc(C(N)=O)c(Nc2ccc(N3CCC(N4CCN(C)CC4)CC3)c(OC)c2)nc1NC1CCOCC1,+
Cc1ccc(CNC(=O)C2(C)Cn3nc(C(=O)NCCN4CCOCC4)cc3C(=O)N2C)cc1 (stereo not drawn),n
CN(Cc1nccs1)c1ncnc2ccc(-c3ccc4c(c3)OCO4)cc12,+
SMILES,Methyltransferases
CC(C)CCN1C(=O)c2cc3ccccc3n2CC1(C)C(=O)NC1CCCCCC1 (stereo not drawn),n
COc1ccc(Cn2c(=O)c3ccccc3n3c(-c4ccc(OC)cc4)nnc23)cc1,n
C[C@@H]1O[C@@H](O[C@H]2[C@@H]3C=CO[C@@H](O[C@@H]4O[C@H](CO)[C@@H](O)[C@H](O)[C@H]4O)[C@@H]3[C@@]3(CO)O[C@@H]23)[C@H](O)[C@H](OC(=O)/C=C/c2ccccc2)[C@H]1O,n
O=C1C[C@H]2CC[C@@H](CN1)N2Cc1ccc(OCc2ccccc2)cc1,n
CC/C=C\[C@H](O)[C@H](O)C1=C(C)C(=O)[C@]2(O1)C(=O)N[C@@](O)(C(=O)c1ccccc1)[C@@H]2O,n
CCN1c2cc(C(=O)NCCc3ccccc3)ccc2C(=O)N2CCCCCC21 (stereo not drawn),n
COc1cc(C(=O)N2CCC(N3CCN(C)CC3)CC2)ccc1Nc1ncc2c(n1)N(C)c1ccccc1C(=O)N2C,n
COc1ccc2cc(CNc3ccc(C)cc3)c(=O)n(CC(=O)Nc3cccc(C(F)(F)F)c3)c2c1,+
COc1ccc(CC(=O)N2CCCC3(Cc4ccccc4CN3C(=O)C3CCCC3)C2)cc1 (stereo not drawn),n
CC1(COc2ccc3c(c2)ncn3-c2ccc3cccc(N4CCC(N)CC4)c3n2)COC1,+
COc1ccc(CNC(=O)CCc2nnc3n(Cc4ccc(Cl)cc4)c(=O)c4ccccc4n23)cc1,n
CCc1cc2c(cc3n2CC(C)(C(=O)NC2CCC(C)CC2)N(Cc2cccc(F)c2)C3=O)s1 (stereo not drawn),n
O=C(OC(C(F)(F)F)C(F)(F)F)N1CCN(Cc2cccc(Oc3ccccc3)c2)CC1,n
CN(C)S(=O)(=O)N1CCc2c(nc3cc(-c4ccccc4)[nH]n3c2=O)C1,n
CC(C)CC(=O)N1CCCCCC1c1nc(-c2ccncc2)no1 (stereo not drawn),n
Cc1cc(C)cc(NC(=O)Cn2c(=O)oc3cc(S(=O)(=O)NCc4ccccc4)ccc32)c1,n
Cc1ccccc1CNC(=O)C1(C)Cc2ccccc2C(=O)N1CCC(C)C (stereo not drawn),n
CCCC1c2cccn2CCN1C(=O)NCC1CCC(C(=O)OCC)CC1 (stereo not drawn),n
CN1CCc2cccc3c2C1Cc1ccc(O)c(O)c1-3 (stereo not drawn),+
Nc1ccc(-c2ccc3ncc4ccc(=O)n(-c5cccc(C(F)(F)F)c5)c4c3c2)cn1,+
CCCN1C(=O)c2cc(C(=O)NCCc3ccc(OCC)cc3)nn2CC1(C)C(=O)NC1CCCC1 (stereo not drawn),n
COc1cccc(CN2CCCC3(CCN(C(=O)c4cnc(C)cn4)C3)C2)c1 (stereo not drawn),n
O=C(CCc1nnc2n(Cc3ccc(F)cc3)c(=O)c3ccccc3n12)NCc1ccc(F)cc1,n
C=C1C(=O)O[C@@H]2[C@H]3C(C)=CC(=O)C3=C(C)[C@@H](OC(=O)/C(C)=C\C)[C@H](O)[C@@H]12,n
O=C(CCCc1nc2ccccc2s1)N1CCc2nc3cc(-c4ccccc4)[nH]n3c(=O)c2C1,n
CC(=O)N1CCN(C(=O)Cc2ccc(Nc3ncc(F)c(Nc4ccc(C(=O)Nc5ccccc5Cl)cc4)n3)cc2)CC1,n
CN(Cc1ccccc1)S(=O)(=O)c1ccc2c(c1)n(C)c(=O)n2C,n
Cc1cnc(C2CC2)n1C1CCCN(C(=O)c2ccoc2)C1 (stereo not drawn),n
COCCN1CCC2(CCC1=O)CN(c1ccc(C#N)cn1)CCN2C (stereo not drawn),n
